Structures can show the parent of a compound that is named as a salt.
system: Saccharomyces cerevisiae BY4741 SeMeCo community; test: z-score of subpopulation abundance vs DMSO median, subpopulation auxotrophic for LM; higher = larger share of this subpopulation than in DMSO controls; settings: 10 µM; 24 h; SM minimal medium; subpopulation (auxotrophy): LM
Method: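 Fluorescent four-plasmid SeMeCo (self-establishing metabolically cooperating S. cerevisiae BY4741 community; plasmids pH-mRuby2, pL-mWasabi, pU-eCFP, pM-TagRFP657) was grown 24 h in minimal SM medium with each Selleck FDA-approved drug at 10 µM in 384-well plates. Cells were fixed and imaged by high-content confocal microscopy. For each auxotrophic subpopulation (and the prototroph), a z-score gives the deviation from the DMSO vehicle-control population median.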

Structure (SMILES) | z-score of subpopulation abundance
CO[C@H]1C[C@@H]2CC[C@@H](C)[C@@](O)(O2)C(=O)C(=O)N2CCCC[C@H]2C(=O)O[C@H]([C@H](C)C[C@@H]2CC[C@@H](OP(C)(C)=O)[C@H](OC)C2)CC(=O)[C@H](C)/C=C(\C)[C@@H](O)[C@@H](OC)C(=O)[C@H](C)C[C@H](C)/C=C/C=C/C=C/1C [Ridaforolimus (Deforolimus, MK-8669)] | 5.98
CN1CCOC(c2ccccc2)c2ccccc2C1 (stereo not given) [Nefopam HCl] | -0.2
NC1CCN(c2nc3c(cc2F)c(=O)c(C(=O)O)cn3-c2ccc(F)cc2F)C1 (stereo not given) [Tosufloxacin p-Toluenesulfonate Hydrate] | -0.53
CNCC[C@H](Oc1cccc2ccccc12)c1cccs1 [Duloxetine] | -0.49
CC(Cc1ccc(O)c(O)c1)C(C)Cc1ccc(O)c(O)c1 (stereo not given) [Nordihydroguaiaretic acid (NDGA)] | 0.02
COC(=O)Nc1nc2cc(C(=O)c3ccccc3)ccc2[nH]1 [Mebendazole] | 1.32
O=C1c2cccc3c2[C@H](CCC3)CN1[C@@H]1CN2CCC1CC2 [Palonosetron] | -0.55
NC[C@@H]1O[C@H](O[C@H]2[C@@H](O)[C@H](O[C@@H]3[C@@H](O)[C@H](N)C[C@H](N)[C@H]3O[C@H]3O[C@H](CN)[C@@H](O)[C@H](O)[C@H]3N)O[C@@H]2CO)[C@H](N)[C@@H](O)[C@@H]1O [Neomycin sulfate] | -0.12
CN(C)CCc1c[nH]c2ccc(CS(=O)(=O)N3CCCC3)cc12 [Almotriptan Malate] | -0.71
Cc1ccccc1C(OCCN(C)C)c1ccccc1 (stereo not given) [Orphenadrine Citrate] | -0.43
NC12CC3CC(CC(C3)C1)C2 [Amantadine HCl] | -0.26
CONC(=O)Nc1ccc(-c2sc3c(c2CN(C)C)c(=O)n(-c2ccc(OC)nn2)c(=O)n3Cc2c(F)cccc2F)cc1 [Relugolix] | -0.08
Fc1ccc([C@@H]2CCNC[C@H]2COc2ccc3c(c2)OCO3)cc1 [Paroxetine HCl] | -0.61
CN(C)CCCN1c2ccccc2CCc2ccc(Cl)cc21 [Clomipramine HCl] | -0.41
CCn1cc(C(=O)O)c(=O)c2cc(F)c(N3CCN(C)CC3)cc21 [Pefloxacin Mesylate] | 0
COc1ccc(CC2c3cc(OC)c(OC)cc3CC[N+]2(C)CCC(=O)OCCCCCOC(=O)CC[N+]2(C)CCc3cc(OC)c(OC)cc3C2Cc2ccc(OC)c(OC)c2)cc1OC (stereo not given) [Atracurium Besylate] | 0.79
Nc1ccc(S(=O)(=O)Nc2ncccn2)cc1 [Sodium sulfadiazine] | 0.18
NCc1ccccc1CC(=O)N[C@@H]1C(=O)N2C(C(=O)O)=C(CSc3nnnn3CC(=O)O)CS[C@H]12 [Ceforanide] | 1.65
CCc1cc(C(N)=S)ccn1 [Ethionamide] | 0.32
Cc1onc(-c2ccccc2)c1-c1ccc(S(N)(=O)=O)cc1 [Valdecoxib] | 0.09

Structure (SMILES) | z-score of subpopulation abundance
C[C@]1(Cn2ccnn2)[C@H](C(=O)O)N2C(=O)C[C@H]2S1(=O)=O [Tazobactam] | -0.39
Cc1[nH]c(=O)c(C#N)cc1-c1ccncc1 [Milrinone] | -0.5
Cc1nnc(SCC2=C(C(=O)O)N3C(=O)[C@@H](NC(=O)Cn4cc(Cl)c(=O)c(Cl)c4)[C@H]3SC2)s1 [Cefazedone] | -0.95
CN1CC(=O)N2[C@H](c3ccc4c(c3)OCO4)c3[nH]c4ccccc4c3C[C@@H]2C1=O [Tadalafil] | 3.43
O=C(O)c1cccnc1Nc1cccc(C(F)(F)F)c1 [Niflumic acid] | -0.15
CCN1CCCC1CNC(=O)c1cc(S(N)(=O)=O)ccc1OC (stereo not given) [Sulpiride] | -0.86
CN[C@@H]1[C@H](O[C@H]2[C@H](O[C@H]3[C@H](O)[C@@H](O)[C@H](N=C(N)N)[C@@H](O)[C@@H]3N=C(N)N)O[C@@H](C)[C@]2(O)C=O)O[C@@H](CO)[C@H](O)[C@H]1O [Streptomycin sulfate] | -0.12
CC1(C)S[C@@H]2[C@H](NC(=O)[C@H](N)c3ccccc3)C(=O)N2[C@H]1C(=O)OCOC(=O)[C@@H]1N2C(=O)C[C@H]2S(=O)(=O)C1(C)C [Sultamicillin] | 0.38
C=CC(C)(O)CCC=C(C)C (stereo not given) [Linalool] | -0.19
COc1cc(O)c(C(=O)Nc2nc(C(=O)NCCN(C(C)C)C(C)C)cs2)cc1OC [Acotiamide hydrochloride] | -0.2
CS(=O)(=O)Nc1ccc([N+](=O)[O-])cc1Oc1ccccc1 [Nimesulide] | 0.74
C[C@@H](O)[C@H]1C(=O)N2C(C(=O)OCOC(=O)C(C)(C)C)=C(SC3CN(C4=NCCS4)C3)[C@H](C)[C@H]12 [Tebipenem Pivoxil] | 0.18
CN1CCN(c2c(F)cc3c(=O)c(C(=O)O)cn4c3c2OCN4C)CC1 [Marbofloxacin] | -0.36
COc1ccc(C[C@H](N)C(=O)N[C@H]2[C@@H](O)[C@H](n3cnc4c(N(C)C)ncnc43)O[C@@H]2CO)cc1 [Puromycin 2HCl] | -0.47
O=C(O)Cc1ccccc1Nc1c(Cl)cccc1Cl [Diclofenac acid] | 0
C[C@](N)(Cc1ccc(O)c(O)c1)C(=O)O [Methyldopa] | -0.77
OC(CCN1CCCCC1)(c1ccccc1)C1CCCCC1 (stereo not given) [Trihexyphenidyl hydrochloride] | -0.29
NC(=O)N1c2ccccc2CC(=O)c2ccccc21 [Oxcarbazepine] | 0.14
CCN[C@@H]1C[C@H](N)[C@@H](O[C@H]2OC(CN)=CC[C@H]2N)[C@H](O)[C@H]1O[C@H]1OC[C@](C)(O)[C@H](NC)[C@H]1O [Netilmicin Sulfate] | 0.44
CCC[C@@H]1C[C@@H](C(=O)N[C@@H]([C@H]2O[C@H](SC)[C@H](O)[C@@H](O)[C@H]2O)[C@@H](C)O)N(C)C1 [Lincomycin HCl] | -0.14
